Results as given in PubChem BioAssay (NCI).
This is part of a sample that, as a whole, favours compounds with a hit. Of some 83,000 tested, about 20% had one in any assay.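 Cell lines were cultured in 96-well plates, exposed to a single compound concentration, and assessed for percent growth 48 hours later.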 Calls of active or inactive are those of the source. How the source made its calls: active means growth percent below 10; inactive means the rest.

Experiments:
Experiment in all cases: NCI-60 one-dose screen, 48 h (100 = growth as untreated, 0 = no growth, -100 = all killed)
Conditions in all cases: 10 µM
786-0 renal = system: 786-0 renal
MALME-3M melanoma = system: MALME-3M melanoma
RXF 393 renal = system: RXF 393 renal
UACC-257 melanoma = system: UACC-257 melanoma
SK-MEL-2 melanoma = system: SK-MEL-2 melanoma
SN12C renal = system: SN12C renal
TK-10 renal = system: TK-10 renal
ACHN renal = system: ACHN renal
A498 renal = system: A498 renal
RPMI-8226 leukemia = system: RPMI-8226 leukemia
OVCAR-8 ovarian = system: OVCAR-8 ovarian
OVCAR-4 ovarian = system: OVCAR-4 ovarian
SK-OV-3 ovarian = system: SK-OV-3 ovarian
IGROV1 ovarian = system: IGROV1 ovarian
OVCAR-3 ovarian = system: OVCAR-3 ovarian
NCI/ADR-RES ovarian = system: NCI/ADR-RES ovarian
T-47D breast = system: T-47D breast
BT-549 breast = system: BT-549 breast
MDA-MB-435 melanoma = system: MDA-MB-435 melanoma
MCF7 breast = system: MCF7 breast

Row | SMILES | growth (786-0 renal) | growth (MALME-3M melanoma) | growth (RXF 393 renal) | growth (UACC-257 melanoma) | growth (SK-MEL-2 melanoma) | growth (SN12C renal) | growth (TK-10 renal) | growth (ACHN renal) | growth (A498 renal) | growth (RPMI-8226 leukemia) | growth (OVCAR-8 ovarian) | growth (OVCAR-4 ovarian) | growth (SK-OV-3 ovarian) | growth (IGROV1 ovarian) | growth (OVCAR-3 ovarian) | growth (NCI/ADR-RES ovarian) | growth (T-47D breast) | growth (BT-549 breast) | growth (MDA-MB-435 melanoma) | growth (MCF7 breast)
1 | C#CC[Se]C(=O)c1ccc(C(=O)[Se]CC#C)s1 | 82.2% (inactive) | 98.1% (inactive) | 101% (inactive) | 90.7% (inactive) | 126% (inactive) | 85.9% (inactive) | 84.8% (inactive) | 43.6% (inactive) | 101% (inactive) | 86% (inactive) | 75.6% (inactive) | 103% (inactive) | 110% (inactive) | 85.5% (inactive) | 84.5% (inactive) | 76.1% (inactive) | 88.8% (inactive) | 101% (inactive) | 95.8% (inactive) | 91.5% (inactive)
2 | CC(C)C[C@H](NC(=O)CNC(=O)C[C@H]1O[C@@H]2OC3(C)CC[C@H]4[C@H](C)CC[C@@H]([C@H]1C)[C@@]24OO3)B(O)O | 21% (inactive) | -56.5% (active) | -81.6% (active) | -56.9% (active) | -57.3% (active) | -53.1% (active) | 12.1% (inactive) | 7.48% (active) | 43.1% (inactive) | -14.5% (active) | 5.76% (active) | 22.1% (inactive) | 41.6% (inactive) | 2.58% (active) | -12.4% (active) | 94.2% (inactive) | -32.8% (active) | -83.5% (active) | -61.2% (active) | 19.1% (inactive)
3 | CC12OOC(C)(OO1)C2CCC(=O)NCCCNc1ccnc2cc(Cl)ccc12 (stereo not given) | -12.2% (active) | -94.6% (active) | 4.73% (active) | 96.2% (inactive) | 100% (inactive) | 91.9% (inactive) | 23.4% (inactive) | -100% (active) | 114% (inactive) | 39% (inactive) | 94.9% (inactive) | -42.2% (active) | 103% (inactive) | 67.1% (inactive) | -49.6% (active) | 99.9% (inactive) | 40% (inactive) | 121% (inactive) | 93.8% (inactive) | 58.1% (inactive)
4 | CC[C@]12C=CCN3CC[C@@]4(c5ccc(OC)cc5N(C)[C@H]4[C@@](O)(C(=O)OC)[C@@H]1OC(=O)CCCC[P+](c1ccc(C)cc1)(c1ccc(C)cc1)c1ccc(C)cc1)[C@@H]32 | -91% (active) | -96% (active) | -87.6% (active) | -95% (active) | -87.3% (active) | -88.5% (active) | -91.3% (active) | -99.3% (active) | -90.9% (active) | -46% (active) | -86.6% (active) | -68.9% (active) | -82.3% (active) | -91.8% (active) | -77.1% (active) | 71.8% (inactive) | -64.5% (active) | -97% (active) | -86.8% (active) | -81.2% (active)
5 | COc1cc(OC)c(S(=O)(=O)N(CCCl)CCCl)cc1C(=O)/C=C/c1ccc(C)cc1 | 14.2% (inactive) | 83.5% (inactive) | -17.9% (active) | 90% (inactive) | 92.3% (inactive) | 53.6% (inactive) | 106% (inactive) | 64.9% (inactive) | 110% (inactive) | 59.9% (inactive) | 54.2% (inactive) | 52.2% (inactive) | 74.5% (inactive) | 86.8% (inactive) | 112% (inactive) | 63.2% (inactive) | 88% (inactive) | 93.8% (inactive) | 79.5% (inactive) | 63.6% (inactive)
6 | O=C(/C=C/c1ccccc1)c1nc2ccccc2n1Cc1ccc(Br)cc1 | -89.8% (active) | -64.7% (active) | -94.8% (active) | -51.1% (active) | -51.1% (active) | -58.7% (active) | -47.9% (active) | -74.5% (active) | 51% (inactive) | -23.1% (active) | -18.5% (active) | 27% (inactive) | 28.7% (inactive) | -57.8% (active) | -72.5% (active) | -37.4% (active) | -31.3% (active) | -69.8% (active) | -27.9% (active) | -48.7% (active)
7 | CC1=C(C=O)C2=C(C)C3(CC3)[C@@](C)(O)C(=O)C2=C1 | -38.7% (active) | 1.71% (active) | -68.8% (active) | 73.8% (inactive) | 8.32% (active) | 44.2% (inactive) | 53.6% (inactive) | -61.1% (active) | -30.3% (active) | 17.1% (inactive) | -25.3% (active) | 44.5% (inactive) | -3.31% (active) | 53.6% (inactive) | -9.94% (active) | 16% (inactive) | 13.5% (inactive) | -14.5% (active) | -35.2% (active) | 14% (inactive)
